In the supplement of paper PMC10849652:
About 7,900 targets were measured; listed, in parts, are those with a hit and a random draw of the rest. About 0.6% of all pairs of compound and target were hits. Values without a mark were called inactive.

Legend:
Assay in all cases: log2 fold change, soluble protein after heating vs DMSO (PISA); higher = thermal stabilisation; K562 cells, 10 uM, 30 min; active = over 0.2 and 3.5 SD of the protein, either way, in both replicates (recomputed)
[1] = compound: NC(=O)Nc1cc(-c2cccc(F)c2)sc1C(=O)N[C@H]1CCCNC1
Summary of the method: (§1)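 K562 cells at 2×10^6 cells/mL were treated with 10 μM compound for 30 min. Aliquots were heated for 3 min across 48°C-58°C, pooled, and extracted in PBS with 0.5% NP-40 at 4°C; soluble protein was the supernatant after 21,000xg for 90 min. Soluble protein was quantified by TMTpro 16plex LC-MS/MS with channel sums equalised, and reported as log2 fold change in thermal stability against DMSO controls, with values from duplicates.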

[2] = compound: NC(=O)c1cnc(N[C@@H]2CCCC[C@@H]2N)nc1Nc1cccc(-n2nccn2)c1
Summary of the method: as §1

[3] = compound: NC1(c2ccc(-c3nc4ccn5c(=O)[nH]nc5c4cc3-c3ccccc3)cc2)CCC1
Summary of the method: as §1

[4] = compound: NCC(=O)Nc1ccc(-n2nc(C(F)(F)F)cc2-c2ccc3c(ccc4ccccc43)c2)cc1
Summary of the method: as §1

entinostat = compound: Nc1ccccc1NC(=O)c1ccc(CNC(=O)OCc2cccnc2)cc1 [entinostat]
Summary of the method: as §1

vorinostat = compound: O=C(CCCCCCC(=O)Nc1ccccc1)NO [vorinostat]
Summary of the method: as §1

citarinostat = compound: O=C(CCCCCCNC(=O)c1cnc(N(c2ccccc2)c2ccccc2Cl)nc1)NO [citarinostat]
Summary of the method: as §1

silmitasertib = compound: O=C(O)c1ccc2c(c1)nc(Nc1cccc(Cl)c1)c1ccncc12 [silmitasertib]
Summary of the method: as §1

[5] = compound: O=C1NC(=O)C(c2cnc3ccccn23)=C1c1cn2c3c(cc(F)cc13)CN(C(=O)N1CCCCC1)CC2
Summary of the method: as §1

[6] = compound: c1cc(OCCN2CCCCC2)cc(-c2n[nH]c3ccc(-c4nnc[nH]4)cc23)c1
Summary of the method: as §1

entospletinib = compound: c1cn2cc(-c3ccc4cn[nH]c4c3)nc(Nc3ccc(N4CCOCC4)cc3)c2n1 [entospletinib]
Summary of the method: as §1

Sequence of UniProt P20226 (P20226 whole entry, looked up): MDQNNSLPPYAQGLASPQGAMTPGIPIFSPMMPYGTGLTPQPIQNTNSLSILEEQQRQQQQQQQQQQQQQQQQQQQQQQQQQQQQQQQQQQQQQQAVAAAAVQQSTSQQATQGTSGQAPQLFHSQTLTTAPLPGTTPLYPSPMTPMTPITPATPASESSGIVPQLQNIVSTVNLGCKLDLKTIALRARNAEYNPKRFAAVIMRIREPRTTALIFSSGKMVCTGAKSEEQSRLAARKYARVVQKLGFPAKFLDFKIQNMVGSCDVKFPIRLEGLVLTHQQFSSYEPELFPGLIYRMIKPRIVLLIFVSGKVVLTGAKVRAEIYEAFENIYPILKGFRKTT
Sequence of UniProt Q9NRH2 (Q9NRH2 whole entry, looked up): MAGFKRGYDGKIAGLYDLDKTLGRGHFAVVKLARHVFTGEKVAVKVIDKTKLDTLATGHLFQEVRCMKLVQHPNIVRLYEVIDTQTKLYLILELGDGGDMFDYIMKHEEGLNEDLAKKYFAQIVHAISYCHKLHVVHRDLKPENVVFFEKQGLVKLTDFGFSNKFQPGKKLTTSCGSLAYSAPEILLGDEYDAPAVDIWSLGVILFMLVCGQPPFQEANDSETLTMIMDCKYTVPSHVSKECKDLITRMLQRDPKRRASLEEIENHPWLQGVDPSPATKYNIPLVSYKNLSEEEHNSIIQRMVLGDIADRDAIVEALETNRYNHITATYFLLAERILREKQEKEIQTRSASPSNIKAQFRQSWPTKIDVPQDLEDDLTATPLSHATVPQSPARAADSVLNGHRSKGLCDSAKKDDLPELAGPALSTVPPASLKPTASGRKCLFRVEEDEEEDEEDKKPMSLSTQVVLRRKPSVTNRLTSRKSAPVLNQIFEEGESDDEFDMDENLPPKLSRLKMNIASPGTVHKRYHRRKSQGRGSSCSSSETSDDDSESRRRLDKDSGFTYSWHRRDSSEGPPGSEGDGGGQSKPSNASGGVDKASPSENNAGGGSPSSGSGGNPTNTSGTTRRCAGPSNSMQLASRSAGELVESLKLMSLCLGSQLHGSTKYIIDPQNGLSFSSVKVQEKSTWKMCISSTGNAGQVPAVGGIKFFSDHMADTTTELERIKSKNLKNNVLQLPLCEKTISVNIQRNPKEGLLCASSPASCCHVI
Sequence of UniProt Q12824 (Q12824 whole entry, looked up): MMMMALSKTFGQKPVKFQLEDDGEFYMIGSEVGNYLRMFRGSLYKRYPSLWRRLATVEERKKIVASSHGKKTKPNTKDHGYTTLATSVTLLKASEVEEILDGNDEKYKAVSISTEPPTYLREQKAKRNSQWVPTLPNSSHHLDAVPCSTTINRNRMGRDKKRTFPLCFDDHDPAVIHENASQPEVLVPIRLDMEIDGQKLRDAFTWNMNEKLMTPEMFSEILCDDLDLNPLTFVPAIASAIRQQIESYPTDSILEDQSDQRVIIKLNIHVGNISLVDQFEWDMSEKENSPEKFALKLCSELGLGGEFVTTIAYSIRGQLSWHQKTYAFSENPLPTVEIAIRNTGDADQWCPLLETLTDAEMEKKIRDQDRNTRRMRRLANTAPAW
Sequence of UniProt Q9C0B7 (Q9C0B7 whole entry, looked up): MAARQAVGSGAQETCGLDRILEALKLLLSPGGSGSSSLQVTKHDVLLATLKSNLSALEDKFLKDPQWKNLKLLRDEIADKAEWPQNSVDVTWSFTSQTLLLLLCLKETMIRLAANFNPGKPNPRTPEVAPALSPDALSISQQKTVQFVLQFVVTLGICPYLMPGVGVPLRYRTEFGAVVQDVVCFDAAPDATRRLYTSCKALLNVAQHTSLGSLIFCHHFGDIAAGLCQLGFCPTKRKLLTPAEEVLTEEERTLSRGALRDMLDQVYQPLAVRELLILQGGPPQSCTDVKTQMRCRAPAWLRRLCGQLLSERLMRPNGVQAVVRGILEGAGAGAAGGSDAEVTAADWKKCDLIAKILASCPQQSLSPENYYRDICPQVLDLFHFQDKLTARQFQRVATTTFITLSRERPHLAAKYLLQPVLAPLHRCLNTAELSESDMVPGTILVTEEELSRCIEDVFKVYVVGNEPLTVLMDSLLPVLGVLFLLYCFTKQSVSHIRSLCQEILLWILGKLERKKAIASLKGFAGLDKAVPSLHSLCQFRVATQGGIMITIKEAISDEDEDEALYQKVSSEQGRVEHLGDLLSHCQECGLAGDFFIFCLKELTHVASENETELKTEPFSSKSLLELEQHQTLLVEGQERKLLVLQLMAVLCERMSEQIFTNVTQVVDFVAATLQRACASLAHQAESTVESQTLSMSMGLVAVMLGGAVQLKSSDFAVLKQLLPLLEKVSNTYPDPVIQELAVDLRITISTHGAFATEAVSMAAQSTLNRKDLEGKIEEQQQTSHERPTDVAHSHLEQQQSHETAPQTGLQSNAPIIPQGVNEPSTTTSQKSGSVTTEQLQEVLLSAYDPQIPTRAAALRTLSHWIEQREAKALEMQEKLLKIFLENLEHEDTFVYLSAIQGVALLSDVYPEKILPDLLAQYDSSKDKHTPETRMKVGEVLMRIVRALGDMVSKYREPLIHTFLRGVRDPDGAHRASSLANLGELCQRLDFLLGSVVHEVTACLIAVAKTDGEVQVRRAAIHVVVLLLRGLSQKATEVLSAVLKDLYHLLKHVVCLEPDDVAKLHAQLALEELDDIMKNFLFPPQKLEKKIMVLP
Sequence of UniProt Q9Y5W9 (Q9Y5W9 whole entry, looked up): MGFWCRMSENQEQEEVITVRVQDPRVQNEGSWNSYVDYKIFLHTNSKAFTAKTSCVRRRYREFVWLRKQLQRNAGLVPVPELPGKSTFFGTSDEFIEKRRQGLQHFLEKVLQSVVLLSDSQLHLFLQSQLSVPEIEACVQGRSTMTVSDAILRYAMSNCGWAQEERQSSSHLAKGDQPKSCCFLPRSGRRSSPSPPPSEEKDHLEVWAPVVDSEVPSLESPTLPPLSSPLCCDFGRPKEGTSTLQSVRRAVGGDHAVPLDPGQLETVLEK
Sequence of UniProt Q6PCB7 (Q6PCB7 whole entry, looked up): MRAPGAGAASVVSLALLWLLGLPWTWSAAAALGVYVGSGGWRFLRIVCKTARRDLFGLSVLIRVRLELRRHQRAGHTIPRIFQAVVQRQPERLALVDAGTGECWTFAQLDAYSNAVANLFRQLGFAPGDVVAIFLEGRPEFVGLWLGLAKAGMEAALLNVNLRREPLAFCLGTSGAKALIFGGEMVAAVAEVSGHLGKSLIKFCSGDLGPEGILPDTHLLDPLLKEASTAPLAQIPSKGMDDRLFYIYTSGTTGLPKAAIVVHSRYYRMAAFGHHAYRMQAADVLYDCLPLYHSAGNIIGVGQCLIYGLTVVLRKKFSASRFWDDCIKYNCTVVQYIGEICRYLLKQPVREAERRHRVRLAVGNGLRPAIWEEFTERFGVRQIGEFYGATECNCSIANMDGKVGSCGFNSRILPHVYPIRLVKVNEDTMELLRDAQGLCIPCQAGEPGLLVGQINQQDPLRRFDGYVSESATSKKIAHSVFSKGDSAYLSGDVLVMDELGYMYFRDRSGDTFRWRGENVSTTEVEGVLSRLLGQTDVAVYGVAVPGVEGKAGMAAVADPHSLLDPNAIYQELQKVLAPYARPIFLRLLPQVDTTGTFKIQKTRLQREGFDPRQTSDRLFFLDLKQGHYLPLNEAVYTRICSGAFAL
Sequence of UniProt Q13428 (Q13428 whole entry, looked up): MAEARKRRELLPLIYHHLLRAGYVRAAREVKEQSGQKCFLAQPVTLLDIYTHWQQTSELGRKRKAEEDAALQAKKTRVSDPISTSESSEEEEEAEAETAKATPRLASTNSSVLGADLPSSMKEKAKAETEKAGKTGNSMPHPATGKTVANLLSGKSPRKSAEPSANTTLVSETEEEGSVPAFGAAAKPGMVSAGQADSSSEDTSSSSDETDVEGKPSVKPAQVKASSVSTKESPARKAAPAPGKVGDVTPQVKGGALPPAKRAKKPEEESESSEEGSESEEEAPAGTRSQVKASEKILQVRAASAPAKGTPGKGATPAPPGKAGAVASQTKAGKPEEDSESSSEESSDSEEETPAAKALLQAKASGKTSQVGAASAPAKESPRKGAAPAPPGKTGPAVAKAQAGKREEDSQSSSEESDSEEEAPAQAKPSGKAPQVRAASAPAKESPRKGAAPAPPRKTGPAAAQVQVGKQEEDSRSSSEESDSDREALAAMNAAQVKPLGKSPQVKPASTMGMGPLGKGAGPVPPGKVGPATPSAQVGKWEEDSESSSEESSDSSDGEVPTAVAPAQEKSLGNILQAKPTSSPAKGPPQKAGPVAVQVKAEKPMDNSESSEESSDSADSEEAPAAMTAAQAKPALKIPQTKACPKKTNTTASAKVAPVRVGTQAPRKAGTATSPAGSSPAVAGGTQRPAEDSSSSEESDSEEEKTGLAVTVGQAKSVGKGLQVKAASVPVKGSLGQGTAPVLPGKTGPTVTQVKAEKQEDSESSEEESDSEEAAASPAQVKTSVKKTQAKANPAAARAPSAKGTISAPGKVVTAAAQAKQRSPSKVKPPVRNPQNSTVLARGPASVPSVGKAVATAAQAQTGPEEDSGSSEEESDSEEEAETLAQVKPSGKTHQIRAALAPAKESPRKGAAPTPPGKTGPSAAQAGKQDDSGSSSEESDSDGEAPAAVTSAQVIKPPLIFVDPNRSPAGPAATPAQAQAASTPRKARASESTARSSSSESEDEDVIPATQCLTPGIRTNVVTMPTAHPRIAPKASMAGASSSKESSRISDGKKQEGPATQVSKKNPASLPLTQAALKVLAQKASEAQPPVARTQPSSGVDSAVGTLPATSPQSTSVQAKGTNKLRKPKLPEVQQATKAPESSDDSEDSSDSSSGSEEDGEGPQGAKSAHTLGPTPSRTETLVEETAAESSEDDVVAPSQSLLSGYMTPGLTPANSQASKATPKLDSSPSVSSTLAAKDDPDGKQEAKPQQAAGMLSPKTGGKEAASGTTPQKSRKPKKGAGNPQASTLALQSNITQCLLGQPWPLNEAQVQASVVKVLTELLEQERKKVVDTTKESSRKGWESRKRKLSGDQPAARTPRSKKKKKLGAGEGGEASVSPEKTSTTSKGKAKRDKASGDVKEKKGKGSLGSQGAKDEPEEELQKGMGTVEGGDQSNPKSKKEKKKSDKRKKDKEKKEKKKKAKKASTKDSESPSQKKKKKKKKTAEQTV

Target	log2 fold change [1]	log2 fold change [2]	log2 fold change [3]	log2 fold change [4]	log2 fold change (entinostat)	log2 fold change (vorinostat)	log2 fold change (citarinostat)	log2 fold change (silmitasertib)	log2 fold change [5]	log2 fold change [6]	log2 fold change (entospletinib)
SRSF4 (UniProt Q08170)	-0.059	0.036	0.196	0.03	-0.002	-0.02	-0.028	-0.005	0.206	-0.228	0.134
SMC5 (UniProt Q8IY18)	0.057	-0.034	-0.083	-0.051	-0.033	0.017	-0.021	0.052	-0.1	-0.051	0.016
SNX11 (UniProt Q9Y5W9)	-0.052	-0.277	-0.378 (active)	-0.052	0.097	0	0.233	0.025	-0.023	-0.072	0.135
SLC7A6OS (UniProt Q96CW6)	-0.023	-0.085	-0.079	0.042	-0.043	0.056	0.098	0.06	-0.036	-0.037	0.052
SLC35B1 isoform 2 (UniProt P78383)	-0.054	–	-0.029	-0.057	0.041	–	-0.052	0.261	0.138	-0.327	-0.154
TAF6L (UniProt Q9Y6J9)	-0.038	-0.067	-0.061	–	0.033	0.248	–	0.303	–	–	–
TATDN2 (UniProt Q93075)	-0.115	0.003	–	-0.126	0.009	0.004	-0.52 (active)	–	0.067	0.06	-0.046
SNRK (UniProt Q9NRH2)	-0.19	–	–	–	-0.046	–	0.26	–	–	0.325	-0.27
THAP9 (UniProt Q9H5L6)	–	0.021	0.024	–	–	–	–	0.049	–	–	–
SLC8B1 (UniProt Q6J4K2)	–	-0.078	–	0.034	–	-0.031	–	–	–	–	–
SSBP4 (UniProt U3KPY3)	–	–	-0.014	0.016	–	–	–	0.133	–	–	–
TEX30 (UniProt Q5JUR7)	–	-0.101	-0.097	-0.1	–	0.121	–	0.073	-0.04	–	–
SRFBP1 (UniProt Q8NEF9)	0.038	0.198	0.211	–	-0.071	0.009	0	0.054	0.122	0.116	-0.082
SOX5 (UniProt P35711)	0.035	-0.064	-0.015	0.03	-0.129	–	–	0.018	–	–	–
SLC9A6 isoform 3 (UniProt Q92581)	–	0.009	–	–	–	–	-0.066	–	–	0.172	0.052
SLC38A2 (UniProt Q96QD8)	-0.023	-0.046	-0.037	-0.12	0.018	–	0.025	0.054	0.014	-0.088	-0.02
TM7SF3 (UniProt Q9NS93)	0.091	0.048	-0.359 (active)	–	0.076	–	0.179	0.066	–	0.084	-0.081
TM7SF2 (UniProt O76062)	0.057	–	–	-0.276	0.119	–	–	–	–	–	–
SP2 (UniProt Q02086)	0.164	-0.144	–	–	-0.018	–	-0.063	–	–	-0.293	0.07
TCOF1 isoform 6 (UniProt Q13428)	0.281	–	-0.07	0.077	0.23	–	0.18	0.028	–	-0.042	-0.006
TBP (UniProt P20226)	–	0.095	0.015	0.033	–	–	0.013	0.183	-0.025	-0.041	0.012

Target	log2 fold change [1]	log2 fold change [2]	log2 fold change [3]	log2 fold change [4]	log2 fold change (entinostat)	log2 fold change (vorinostat)	log2 fold change (citarinostat)	log2 fold change (silmitasertib)	log2 fold change [5]	log2 fold change [6]	log2 fold change (entospletinib)
SLC35F6 (UniProt Q8N357)	-0.068	0.045	-0.161	0.005	-0.185	–	-0.026	0.023	0.074	0.025	-0.011
SSB (UniProt E7ERC4)	–	–	-0.168	-0.065	–	-0.176	–	0.022	–	–	–
SYK (UniProt P43405)	–	–	–	-0.029	–	–	-0.029	–	0.075	-0.123	0.015
TCOF1 isoform 3 (UniProt Q13428)	0.283	–	–	–	0.008	0.205	0.105	–	0.067	-0.146	0.399
TC2N (UniProt Q8N9U0)	–	0.015	-0.067	-0.13	–	–	–	-0.186	–	–	–
TENT5C (UniProt Q5VWP2)	-0.095	–	0.006	-0.32	0.035	-0.104	0.144	-0.038	–	-0.133	0.019
TAOK2 (UniProt Q9UL54)	–	–	-0.01	–	–	0.081	0.056	-0.009	0.184	0.12	-0.038
SLC46A1 (UniProt Q96NT5)	–	-0.143	–	0.137	–	-0.005	-0.061	–	–	0.01	0.078
SUPT5H isoform 2 (UniProt O00267)	–	–	–	-0.046	–	–	–	–	–	–	–
TBC1D2 (UniProt Q9BYX2)	–	-0.078	-0.181	–	–	-0.022	-0.026	0.26	0.058	-0.202	-0.015
SPAG9 isoform 4 (UniProt O60271)	-0.101	-0.164	-0.09	-0.199	0.034	–	-0.048	0.014	–	-0.017	0.003
SREBF1 isoform 4 (UniProt P36956)	–	–	-0.565 (active)	–	–	–	0.095	0.01	0.057	0.007	0.015
SLC39A1 (UniProt Q9NY26)	–	–	–	–	–	0.181	–	–	–	–	–
TANGO6 (UniProt Q9C0B7)	-0.007	-0.002	-0.167	–	0.035	–	-0.071	0.084	0.017	-0.089	-0.089
SPIRE1 (UniProt Q08AE8)	–	-0.025	0.063	-0.04	–	-0.035	0.022	-0.008	0.224	0.023	-0.085
SMARCB1 (UniProt Q12824)	-0.023	–	–	-0.261	-0.005	-0.158	-0.171	–	–	-0.103	0.887 (active)
SMPD4 isoform 2 (UniProt Q9NXE4)	–	-0.1	0.014	-0.03	–	0.216	–	-0.058	–	–	–
SLC27A1 (UniProt Q6PCB7)	0.026	-0.012	-0.016	0.038	-0.013	–	–	-0.039	0.014	–	–
SSBP4 (UniProt Q9BWG4)	0.177	0.041	-0.024	–	-0.084	-0.107	0.018	-0.008	–	-0.093	0.119
SNX2 isoform 2 (UniProt O60749)	0.043	-0.004	–	-0.264	0.088	–	0.065	–	-0.183	-0.1	-0.255
SRCAP (UniProt Q6ZRS2)	-0.079	–	0.001	-0.041	0.077	-0.039	0.014	-0.022	–	0.001	0.029
